About 83,000 compounds went through this panel and 20% of them were active in at least one assay; those are over-represented in the sample as a whole.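 Method: cells in 96-well plates; compound added at one concentration; 48 h incubation; percent growth measured; values under 10 scored active.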 Active and inactive are the calls of the source.
What follows are molecules tested on HT29 colon (assay: NCI-60 one-dose screen, 48 h (100 = growth as untreated, 0 = no growth, -100 = all killed)). Details: 10 µM unless noted.
Protocol: Growth inhibition of the HT29 human tumor cell line is measured as a screen for anti-cancer activity. Cells are grown in 96 well plates and exposed to the test compound for 48 hours. Compounds are tested at a single concentration, which is 10^-5 M for most compounds. The reported endpoint is percent growth (GI% or GIPRCNT), where numbers from 0 - 100% represent growth inhibition, and numbers from -100% - 0 represent cell death. For example, a value of 40 represents 60% growth inhibition. A value of 0 means no net growth occurred over the course of the experiment. A value of -40 indicates 40% of cells at the beginning of the experiment died by the end of the experiment. A value of -100 means all cells are dead at the end of the experiment.
NCI-60 Human Tumor Cell Lines Screen was performed using the standard one-dose NCI protocol, which is described in more detail at https://dtp.cancer.gov/discovery_development/nci-60/default.htm.
Compounds with GIPRCNT values below 10 were considered active. Activity score was based on GIPRCNT using the following formula: […]
Score is 0 for GIPRCNT values of 100 or above, 50 for GIPRCNT values of 0, and 100 for GIPRCNT values of -100.

Structure (SMILES)	growth
CCOC(=O)C1=C(CCl)NC(=O)NC1c1ccc2c(c1)OCO2 (stereo not given)	6.92% (active)
O=S(=O)(NCCNc1nccc(-c2c(-c3cccc(F)c3)nc3sccn23)n1)c1ccc(Cl)cc1	36% (inactive)
NS(=O)(=O)c1ccc(Cn2c(SCC(=O)N/N=C/c3ccccc3O)nc3ccccc3c2=O)cc1	86.3% (inactive)
Nc1c(C(=O)Nc2cccc3cnccc23)sc2nc3c(cc12)CN(Cc1ccccc1)CC3	108% (inactive)
C=C(C)[C@@H]1CC[C@]2(C(=O)N[C@@H](Cc3ccccc3)C(=O)OC)CC[C@]3(C)[C@H](CC[C@@H]4[C@@]5(C)CCC(=O)C(C)(C)[C@@H]5CC[C@]43C)[C@@H]12	70.1% (inactive)
CNC(=O)c1cccc(Cn2nc(C)c(NC(=O)c3ccc(COc4ccc(C(F)(F)F)cc4C)cc3)c2C)n1	42% (inactive)
O=C1Nc2cc(-c3ccc(NS(=O)(=O)c4ccccc4)cc3)ccc2/C1=C/c1ccc[nH]1	84.2% (inactive)
Nc1ccccc1NC(=O)c1ccc(-n2nc(-c3ccccc3)c3ccccc32)cc1	88.4% (inactive)
COc1cc(CC(=O)n2ncc3ccc(N)cc32)cc(OC)c1OC	109% (inactive)
CCSCC1CC(O)(c2ccccc2)CC(c2ccc(F)cc2)O1 (stereo not given)	2.51% (active)
C=CC(=O)N[C@@H](/C=C/C(=O)OCC)Cc1ccc(-c2cc(Cl)cc(Cl)c2)cc1	20.3% (inactive)
CCOC(=O)c1cc(C(=O)c2ccc(OC)c(OC)c2)n2ccc(/C=C/c3cc[n+](CC(=O)c4ccc(OC)c(OC)c4)cc3)cc12	95.5% (inactive)
CCCCCCNC(=O)Oc1ccc(/C(=C(\C)c2ccccc2)c2ccc(OCCN3CCCCC3)cc2)cc1	-6.46% (active)
Cc1cccc(-c2cn3ccnc3c(-c3ccc4ncn(Cc5ccccc5)c4c3)n2)c1	58% (inactive)
Cc1ccc(NC(=O)c2cc(-c3nc4ccccc4s3)c(=O)n(NS(=O)(=O)c3ccc(Cl)cc3)c2N)cc1	108% (inactive)
CCCOc1ccc(/C=N/Nc2cc(C)nc3ccc(Cl)cc23)cc1	-6.94% (active)
O=C1c2cccc3c(-c4ccc5c(c4)ncn5C4CCCCC4)ccc(c23)C(=O)N1c1nc2ccccc2s1	84% (inactive)
Cc1nn(-c2ccccc2)c(Cl)c1/C=C/C(=O)c1ccc(F)cc1	91.1% (inactive)
N#CC(C(=O)/C(=N/NC(=O)c1ccccc1O)C(C#N)c1ccccc1)c1ccccc1 (stereo not given)	101% (inactive)
NNC(=O)c1ccc(-n2nc(-c3ccccc3)c3ccccc32)cc1	103% (inactive)

Structure (SMILES)	growth
COc1cc2c(cc1OC)C(=O)/C(=C/c1cc(C)c(O)c(C)c1)S2	83.2% (inactive)
C=C(C)[C@@H]1CC[C@]2(C(=O)N3CCN(C)CC3)CC[C@]3(C)[C@H](CC[C@@H]4[C@@]5(C)CC[C@H](O)C(C)(C)[C@@H]5CC[C@]43C)[C@@H]12	-90.4% (active)
COc1cc(F)c(/C=C/c2cc(/C=C/c3cc(OC)c(OC)cc3F)on2)cc1OC	77.9% (inactive)
CCN(CC)CCCC(C)Nc1cc(O)cc2cccnc12 (stereo not given)	44.4% (inactive)
CCC(=O)Oc1ccc(/C(=C(\C)c2ccccc2)c2ccc(OCCN3CCCCC3)cc2)cc1	8.78% (active)
COc1cc(/C=N/NC(=O)c2cnn3c2NC(c2ccccc2)C3)ccc1Oc1ccccc1 (stereo not given)	0.454% (active)
COc1cc(/C=C2\COc3ccc(-c4ccccc4)cc3C2=O)cc(OC)c1	60.7% (inactive)
CC(=O)[C@@H]1CC[C@]2(CO)CC[C@]3(C)[C@H](CC[C@@H]4[C@@]5(C)CCCNC(C)(C)[C@@H]5CC[C@]43C)[C@@H]12	68.1% (inactive)
O=C1CC(=O)OC(c2ccc([N+](=O)[O-])cc2)O1	-39.5% (active)
CN(C)CC(O)c1ccc(/C=C/c2ccc(Cl)cc2)cc1 (stereo not given)	-69.5% (active)
Cc1ccc(-n2c3c(c(-c4ccccc4)c2-c2ccccc2)C2=NCCN2C=N3)cc1	88% (inactive)
COc1cccc(/C=N/NC(=O)c2cnn3c2NC(c2ccccc2)C3)c1Oc1ccccc1 (stereo not given)	41.5% (inactive)
COC(=O)C(CC=O)C(=O)C(=O)Nc1cccc(C(F)(F)F)c1 (stereo not given)	99.1% (inactive)
Cc1cnc(C(=O)Nc2nc3ccc(S(=O)(=O)Nc4ccc(C5(C(F)(F)F)CC5)cc4)cc3[nH]2)cn1	9.04% (active)
O=C(Nc1cccc(C(=O)N2CCc3ccc(Cl)cc32)c1)c1ccco1	15.9% (inactive)
NC1=NN=C(N)C1=Cc1cc2ccccc2n2nnnc12	104% (inactive)
CC(C)(C)c1cc(C=O)cc(C(C)(C)C)c1O	102% (inactive)
OC(c1ccc(F)c(C(F)(F)F)c1)c1cnccc1NC1CCCCC1 (stereo not given)	14.3% (inactive)
Cc1cc2c(C(=O)NCC#N)cccc2n1-c1nc2c(c(NCc3ccccc3)n1)CCCC2	-3.71% (active)
Brc1ccc2[nH]cc(-c3cncn3CCc3ccccc3)c2c1	65.6% (inactive)
